SW480 rerep – inducers of DNA re-replication in SW480 colon cancer cells; Potency, µM (highest dose often 46.1 µM), inactives show at the top dose re-replication activation, most hits filed as activators; 340,000 compounds, 1.8% hits; SW480 DNA re-replication, Hoechst DNA content imaging, 48 h; also: potency is read from the fitted curve at half-maximal effect; % of control where 0% means no effect; nearly all actives have a fitted effect of over 55% in size
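250 cells/well; 23 nL cpd via pin tool; 48 hr, 37 C, 5% CO2; Hoechst 40 min; imager read of total nuclear intensity, ex 405/em 500-530 nm.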
MCF10A rerep – DNA re-replication induction in MCF 10a cells | MCF 10A DNA re-replication, Hoechst nuclear intensity, 48 h | Potency, µM (titrated, usually from 46.1 µM), without a hit: at the top dose activity, positive = re-replication, usual class: activators | 350,000 compounds, 2.9% hits | AID 624296; also: potency is read from the fitted curve at half-maximal effect; % of control where 0% means no effect; nearly all actives have a fitted effect of over 50% in size
RORgamma inh – blocks mouse ROR gamma transcriptional activity. P51450. Drosophila S2 Gal4-RORgamma UAS-luciferase reporter, 20 h. 310,000 compounds, 5.4% hits. Potency, µM (series often up to 53.6 µM), inactives show top-dose activity change, negative = inhibition, actives largely listed as inhibitors; also: potency is read from the fitted curve at half-maximal effect; % is scaled to controls: 0 for no effect and ±100 for the full control effect; nearly all actives have a fitted effect of over 60% in size
Target sequence (P51450 whole entry, looked up, the tested form may be a part): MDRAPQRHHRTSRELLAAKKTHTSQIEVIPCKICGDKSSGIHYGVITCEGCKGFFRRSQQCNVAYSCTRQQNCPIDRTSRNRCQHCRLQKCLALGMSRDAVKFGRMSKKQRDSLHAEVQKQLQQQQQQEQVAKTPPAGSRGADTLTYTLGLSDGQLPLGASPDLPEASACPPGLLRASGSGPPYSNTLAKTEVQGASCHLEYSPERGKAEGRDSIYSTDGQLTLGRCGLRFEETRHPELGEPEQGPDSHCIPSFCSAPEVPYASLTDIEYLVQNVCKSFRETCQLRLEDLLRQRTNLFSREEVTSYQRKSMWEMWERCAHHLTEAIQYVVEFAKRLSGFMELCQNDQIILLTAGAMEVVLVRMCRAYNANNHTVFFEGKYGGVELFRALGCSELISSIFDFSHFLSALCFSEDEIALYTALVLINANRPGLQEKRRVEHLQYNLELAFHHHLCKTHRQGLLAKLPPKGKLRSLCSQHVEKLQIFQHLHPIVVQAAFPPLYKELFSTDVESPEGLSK
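Luminescence from a UAS-regulated Photinus luciferase reporter in stably transfected Drosophila Schneider cells is measured; decreased signal marks ROR gamma inhibition. Fusion expression is induced by 700 uM copper sulfate for 20 hr.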
BCR signal inh – blocks chronic active B-cell receptor signaling; ABC-DLBCL IkBa-CBG/CBR reporter, luminescence ratio, 4 h; Potency, µM (doses to about 46.1 µM), for the others: at the top dose activity change, negative = inhibition, most hits filed as inhibitors; 340,000 compounds, 0.05% hits; AID 493014; active = well fitted inhibition curve with a large enough effect in the signal ratio, with a control signal flat, not every such curve was filed as active; inconclusive = small, poorly fitted or top-dose-only effect, or effect the other way, or a change in a side signal; the % refers to the signal ratio;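 also: potency is read from the fitted curve at half-maximal effect; plate controls were basal doxycycline-induced cells for no effect and cells given 10 µM MG132 for full effect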
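Concentration-response series (up to 46 uM) were applied to TMD8 dual-reporter cells for 4 h at 37C with doxycycline. Green/red ratio, after filter-overlap correction, defined %Activity; red signal alone was normalised to basal cells and zero luminescence.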
Gal4-VP16 FLuc – Gal4-VP16 reporter inhibition counter-screen | Drosophila S2 Gal4-VP16 UAS-luciferase, luminescence, 20 h | Potency, µM (series often up to 53.6 µM), without a hit: top-dose activity, negative = inhibition, actives largely listed as inhibitors | 310,000 compounds, 3.5% hits | AID 2546;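 also: Gal4-VP16 expression switched on by copper sulfate through the metallothionein promoter; potency is read from the fitted curve at half-maximal effect; % is scaled to controls: 0 for no effect and ±100 for the full control effect; nearly all actives have a fitted effect of over 50% in size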
Giardia kill – kills Giardia lamblia. Giardia lamblia trophozoite viability. activity change, % at 7.66 µM, hits read low. 340,000 compounds, 0.15% hits; in the data active = activity change below about -80%; inconclusive = between about -30% and that limit;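 also: parasites exposed to compound for two days anaerobically before the ATP read; % is scaled to controls: 0 for no effect and ±100 for the full control effect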
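Compounds were tested on trophozoites seeded at 100 cells/well and held 48 hrs at 37 deg C anaerobically. An ATP-based luminescent kit measured the remaining live cells.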
Numbers without * were called inactive; u = inconclusive; x = not tested or not shown; [ ] = remark or other dose. Rows were chosen to be rich in hits. Some 8.3% of all compounds tested hit in one or more screens of this group. Unless noted, calls follow the shape of the dose curve; as a rule, active = well fitted curve in the direction sought with a large enough effect; inconclusive = small, poorly fitted or top-dose-only effect, or another doubt; inactive = no such curve, though single readings can be large; an effect the other way counts as inactive or inconclusive.

SMILES	SW480 rerep	MCF10A rerep	RORgamma inh	BCR signal inh	Gal4-VP16 FLuc	Giardia kill
O=C(O)CC(NNC(=O)c1ccccc1)C(=O)Nc1ccc([N+](=O)[O-])cc1 (stereo not drawn)	4%	0%	-27%	u	-19%	1
COc1cc2c(cc1O)CCN[C@@]21CS[C@H]2c3c(OC(C)=O)c(C)c4c(c3C(COC1=O)N1C2C2c3c(cc(C)c(OC)c3O)CC([C@@H]1O)N2C)OCO4 (stereo partly drawn)	-5%	-23%	0.14µM*	x	0.45µM*	x
O=[N+]([O-])c1cccc(-c2nc(-c3ccccn3)no2)c1	7%	3%	11µM*	-5%	u	u
COc1ccc(-c2cc(C(F)(F)F)c(C#N)c(=O)[nH]2)cc1	18%	18µM*	27%	12%	-5%	-24
Cc1cccc(-n2cc(-c3ccccc3)c3c(N4CCOCC4)ncnc32)c1	29%	u	14%	u	3%	8
CC(C)(CN1CCCC1)NC(=O)C1CCC(=O)N(CCCN2CCOCC2)C1 (stereo not drawn)	-27%	3%	-3%	-3%	3%	45
CCOc1ccccc1OCC(=O)NC1CCCCC1	-25%	9%	-11%	-12%	12%	-5
CS(=O)(=O)N1CCC2(CCCN(Cc3ccccc3)C2)CC1	x	x	4%	x	-5%	x
O=C(N=C1SC2CS(=O)(=O)CC2N1Cc1ccccc1Cl)C1CCCO1 (stereo not drawn)	11%	6%	-1%	6%	2%	12
Cc1ccc(OCCCCn2c(CCNC(=O)C3CCCCC3)nc3ccccc32)cc1	x	x	x	x	x	42
COc1ccc(/C=N/Nc2nncn2N)cc1Br	15%	-6%	16%[1.91 µM]	u	u	18
CC(C)Oc1ccc(CN2CCC(n3nccc3NC(=O)CCc3ccccc3)CC2)cc1	u	3%	-1%	0%	6%	-9
O=S(=O)([O-])C/C(=C\c1ccc(Cl)cc1)c1cc[n+](CCO)cc1	-3%	3%	-9%	0%	-3%	-18
C=CCOC(=O)C1=C[C@H](c2coc3ccccc3c2=O)[C@@H](CCCO)[C@H](OCC)O1	-10%	-4%	7%	u	6%	-9
O=C(NCCN1C(=O)S/C(=C\c2ccc(Cl)cc2)C1=O)C1=COCCO1	0%	2%	x	2%	x	14
COc1ccccc1OCc1ccc(C(=O)NCc2cccnc2)o1	0%[9.22 µM]	2%	14%	0%	2%	5
COc1cccc(/C=N/NC(=O)c2cc(-c3ccccn3)nc3ccccc23)c1O	1.6µM*	-3%	x	u	x	-15
O=C(O)c1cccc([N+](=O)[O-])c1C(=O)Nc1nc2ccccc2s1	6%	-1%	1%	u	-4%	3
O=C(NCc1cccnc1)c1ccc([N+](=O)[O-])o1	2.9µM*	15µM*	-38%	-7%	-21%	-90*
Cc1cccc(NC(=S)/N=C(\N)Nc2nc(C)c3cc(C)ccc3n2)c1	u	17%	7.1µM*	-16%	4.5µM*	45
O=C(c1ccc(Cn2c(=S)[nH]c3ccc(Br)cc3c2=O)cc1)N1CCN(C2CCCCC2)CC1	u	u	11µM*	u	u	1
CCOc1ccccc1C(=O)Nc1ccsc1C(=O)OC	5.8µM*	7.3µM*	31%	u	0%	14
Clc1cccc(Cl)c1/C=C/c1ccn[nH]1	u	u	-44%	u	-7%	-30
CCCn1c(C(C)Nc2nc(-c3cccc(Br)c3)cs2)nc2ccccc21 (stereo not drawn)	-3%	16%	4.5µM*	-11%	u	-2
O=C(COc1ccccc1)NCC(=O)N/N=C/c1ccc(Br)cc1	-3%	-2%	4%	0%	-4%	23
SMILES	SW480 rerep	MCF10A rerep	RORgamma inh	BCR signal inh	Gal4-VP16 FLuc	Giardia kill
NC(=S)n1[nH]c(-c2ccc([N+](=O)[O-])cc2)c(N=Nc2cccc(Cl)c2)c1=O	1%	u	0.4µM*	u	7.1µM*	-4
CCN(CC)C(=O)[C@H]1CC(CC(=O)NCCC2=CCCCC2)C(=O)N2CCc3c([nH]c4ccccc34)[C@]12C (stereo partly drawn)	u	3%	x	u	x	29
O=C(NC(=S)Nc1ccccc1Br)C1CCC1	-3%	8%	3.2µM*	u	5µM*	3
O=C(O)c1cc(N/N=C/c2c(O)ccc3ccccc23)ccc1Cl	-9%	6%	20%	u	-23%	-6
Brc1ccc2c(c1)CN1CCCC1=N2	-1%	u	-31%	u	-17%	u
Cc1cccc(N=C2NN=C(c3ccc4c(c3)OCCO4)CS2)c1	u	u	7.9µM*	u	u	-11
CCN1C(=O)c2cccc3c(S(=O)(=O)NCc4ccco4)ccc1c23	u	12µM*	-45%	1%	22%	-9
O=C1N=C2N(CCN3CCCCC3)c3ccccc3N2/C1=C\c1ccc([N+](=O)[O-])s1	u	18µM*	x	x	x	-19
CC12C=CC(=O)C=C1CCC1C2C(O)CC2(C)C1CCC2(O)C(=O)CO (stereo not drawn)	-21%	16%	x	x	x	-9
COc1ccc(C2C(C#N)=C(N)Oc3cc4c(cc32)OCO4)cc1 (stereo not drawn)	u	21µM*	-23%	6%	-11%	2
COc1ccc(SCCN2CCN(CCc3ccccc3)CCC2=O)cc1	x	x	10µM*	x	u	u
COc1ccc(-c2nn(-c3ccccc3)cc2/C=N/NC(=O)c2ccc(Br)o2)cc1	u	u	1.3µM*	1%	4µM*	-1
Cc1ccccc1NC(=O)c1onc2c1CCCC2	-5%[9.22 µM]	3%	-33%	u	-4%	-8
CCN(CC)c1ccc(/C=N/Nc2nc3ccccc3[nH]2)c(O)c1	2.1µM*	18µM*	3.5µM*	u	2.8µM*	8
COc1ccc(C(=O)Oc2cc(/C=N/NS(=O)(=O)c3ccccc3)ccc2OC)cc1	-2%	-1%	u	3%	-25%	12
CCN1CCN(Cc2ccc(NC(=O)c3ccc(C)c(NC(=O)c4cccc5[nH]ccc45)c3)cc2C(F)(F)F)CC1	3.3µM*	u	6.3µM*	u	-13%	38
COc1cc2c(cc1OC)C(C)N(C(=O)CCNC(=O)c1ccccc1)CC2 (stereo not drawn)	-2%	5%	-16%	0%	1%	52
CC1CCN(S(=O)(=O)c2cccc(C(=O)Nc3nccs3)c2)CC1	-5%	6%	11µM*	-2%	u	-12
CCNC(=S)NN=C1CCC(C(C)(C)C)CC1 (stereo not drawn)	8%	14%	8.9µM*	u	3%	5
COc1ccccc1-c1cc(-c2ccccc2)nc(SC(C(N)=O)c2ccccc2)c1C#N (stereo not drawn)	9.2µM*	u	11µM*	9%	u	-12
Cc1ccc(Nc2nc(N)nc(CSc3nncn3C)n2)cc1	-2%	-9%	-84%	-16%	11µM*	6
COC1=C2C[C@H](C)C[C@H](OC)[C@@H](O)[C@@H](C)C=C(C)[C@H](OC(N)=O)[C@@H](OC)C=CC=C(C)C(=O)NC(=CC1=O)C2=O	x	x	x	x	x	6
